# “And” between values parts separate entries of the source, which are not always exact repeats. Equal entries are not always repeated. For some assays here: Results with a measured potency or affinity are listed apart. This is one part of the list. The source made the active and inactive calls. Unless noted, how the calls were made is not given here.
# Tests used:
# [1] = biological target: Ras-related C3 botulinum toxin substrate 1 (Homo sapiens) (UniProt P63000); test: inhibition of wildtype Rac1 nucleotide loading – biochemical, multiplex bead flow cytometry, dose response (AID 1340;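 active means dose curve with midpoint inside tested range, moderate steepness, plateau gap beyond fit error, low compound glow and bead-link interference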); settings: GST-Rac1 beads, Bodipy-FL-GTP binding; at 100 µM (top of the series) unless noted
# [2] = biological target: GTPase HRas (Homo sapiens) (UniProt P01112); test: Ras wt fluorescent GTP loading blockade – biochemical, wildtype, multiplex bead flow cytometry, dose response (AID 1335;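 active means fitted half-maximal concentration within 10 nM to 100 µM, steepness 0.5 to 2, significant signal drop, low assay interference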); settings: bead-based flow cytometry, Bodipy-GTP binding to GST-Ras; at 100 µM (top of the series) unless noted
# [3] = system: Ras-related protein Rab-7a (dog), GTP binding; test: blockers of fluorescent GTP binding to Rab7 – biochemical, wildtype, multiplex bead flow cytometry, dose response (AID 1336)
# [4] = biological target: GTPase HRas (Homo sapiens) (UniProt P01112); test: blockade of GTP loading onto mutant Ras – biochemical, activated mutant, multiplex bead flow cytometry, dose response (AID 1341;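 active means dose-response curve with midpoint inside the tested range, moderate steepness, significant amplitude and little compound fluorescence or bead-attachment interference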;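 further: GST-tagged constitutively activated Ras mutant immobilized on beads and multiplexed with other GTPases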)
# [5] = biological target: Cell division control protein 42 homolog (Homo sapiens) (UniProt P60953); test: inhibition of fluorescent GTP binding to wildtype Cdc42 – biochemical, multiplex bead flow cytometry, Bodipy-FL-GTP, dose response (AID 1334;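 active means fitted half-maximal concentration within the tested range, moderate curve steepness, significant signal drop, and little compound fluorescence or bead-linkage interference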); settings: bead-based flow cytometry, Bodipy-FL-GTP binding to GST-Cdc42; at 100 µM (top of the series) unless noted
# [6] = biological target: Regulator of G-protein signaling 16 (Homo sapiens) (UniProt O15492); test: small molecules altering RGS protein interactions with GNAO1 – biochemical, multiplexed beads, flow cytometry, RGS4/7/8/16/19, primary screen (AID 1504); settings: multiplexed bead flow cytometry, measured here: RGS16 interaction, at 10 µM;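 further: fluorescently labeled Galpha-o bound to GDP with aluminium fluoride binding biotinylated RGS beads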
# [7] = biological target: Regulator of G-protein signaling 19 (Homo sapiens) (UniProt P49795); test: as above; settings: multiplexed bead flow cytometry, measured here: RGS19 interaction, at 10 µM
# [8] = biological target: Regulator of G-protein signaling 4 (Homo sapiens) + Guanine nucleotide-binding protein G(o) subunit alpha (Homo sapiens) (UniProt P49798+P09471); test: as above; settings: multiplexed bead flow cytometry, at 10 µM
# [9] = biological target: Regulator of G-protein signaling 7 (Homo sapiens) (UniProt P49802); test: as above; settings: multiplexed bead flow cytometry, measured here: RGS7 interaction, at 10 µM
# [10] = biological target: Regulator of G-protein signaling 8 (Homo sapiens) (UniProt P57771); test: as above; settings: multiplexed bead flow cytometry, measured here: RGS8 interaction, at 10 µM
# [11] = interference with biotin-avidin bead interaction – biochemical, flow cytometry, bead-based, counter-screen for RGS protein interaction modulators (AID 1783;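 active means inhibition above 50%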;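 further: median green fluorescence of gated singlet beads compared with DMSO control wells; 0% = DMSO wells and 100% = complete loss of bead fluorescence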); settings: streptavidin beads, fluorescein-biotin binding; at 10 µM, stronger effect = higher value
# [12] = biological target: Guanine nucleotide-binding protein G(o) subunit alpha (Homo sapiens) (UniProt P09471); test: retest of RGS8-Galphao interaction hits – biochemical, multiplexed bead flow cytometry, single concentration, confirmation (AID 1836; in the data active means binding response below about 72% or above about 130%; inactive means in between;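 further: Galphao activated as GDP AlF4 complex before binding bead RGS8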); settings: bead-based flow cytometry RGS8-Galphao binding, fluorescence; at 10 µM; actives lie on both sides
# [13] = biological target: Guanine nucleotide-binding protein G(o) subunit alpha (Homo sapiens) (UniProt P09471); test: retest of RGS7-Galphao interaction hits – biochemical, multiplexed bead flow cytometry, single concentration, confirmation (AID 1837; in the data active means response below about 75% or above about 130%; inactive means in between;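 further: fluorescent Galphao activated with GDP and aluminum fluoride binding bead-coupled RGS7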); settings: bead-based flow cytometry RGS7-Galphao binding; at 10 µM; actives lie on both sides
# [14] = biological target: Regulator of G-protein signaling 16 (Homo sapiens) + Guanine nucleotide-binding protein G(o) subunit alpha (Homo sapiens) (UniProt O15492+P09471); test: RGS16 and Galphao interaction regulators – biochemical, single concentration, multiplexed bead flow cytometry, confirmation (AID 1838; in the data active means response below about 74% or above about 130%; inactive means in between;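 further: Galphao activated as the GDP aluminium fluoride complex binding bead-coupled RGS16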); settings: bead-based flow cytometry, at 10 µM, actives lie on both sides
# [15] = biological target: Guanine nucleotide-binding protein G(o) subunit alpha (Homo sapiens) (UniProt P09471); test: RGS4 and Galphao interaction regulators – biochemical, single concentration, multiplexed bead flow cytometry, confirmation (AID 1840; in the data active means binding response below about 74% or above about 130%; inactive means in between); settings: at 10 µM, actives lie on both sides
# [16] = biological target: Guanine nucleotide-binding protein G(o) subunit alpha (Homo sapiens) + Regulator of G-protein signaling 19 (Homo sapiens) (UniProt P09471+P49795); test: RGS19 interaction with Gαo, hit retest – biochemical, single point, multiplexed bead flow cytometry, confirmation (AID 1841; in the data active means response below about 50% or above about 160%; inactive means in between;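 further: 100% = no compound control and 0% = blank background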); settings: bead-based flow cytometry RGS19-Galphao binding; at 10 µM; actives lie on both sides
# Guanine nucleotide-binding protein G(o) subunit alpha (Homo sapiens) + Regulator of G-protein signaling 19 (Homo sapiens), sequence (P09471 whole entry, looked up): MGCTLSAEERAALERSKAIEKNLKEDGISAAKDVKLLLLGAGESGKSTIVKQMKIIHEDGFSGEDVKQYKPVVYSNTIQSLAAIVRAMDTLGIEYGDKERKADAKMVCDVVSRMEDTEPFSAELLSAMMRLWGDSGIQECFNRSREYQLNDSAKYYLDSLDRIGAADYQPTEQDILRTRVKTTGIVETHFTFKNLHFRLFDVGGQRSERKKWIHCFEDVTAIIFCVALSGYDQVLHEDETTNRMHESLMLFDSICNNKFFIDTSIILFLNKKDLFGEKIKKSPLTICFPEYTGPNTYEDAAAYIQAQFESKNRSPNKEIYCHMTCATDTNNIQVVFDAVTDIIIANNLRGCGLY
# Guanine nucleotide-binding protein G(o) subunit alpha (Homo sapiens) + Regulator of G-protein signaling 19 (Homo sapiens), sequence (P49795 whole entry, looked up): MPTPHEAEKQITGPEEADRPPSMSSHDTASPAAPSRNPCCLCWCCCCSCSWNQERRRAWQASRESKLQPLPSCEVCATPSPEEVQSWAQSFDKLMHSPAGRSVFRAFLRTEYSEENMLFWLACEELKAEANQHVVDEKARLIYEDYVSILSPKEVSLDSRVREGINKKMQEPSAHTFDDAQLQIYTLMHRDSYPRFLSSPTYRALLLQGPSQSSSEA
# Regulator of G-protein signaling 4 (Homo sapiens) + Guanine nucleotide-binding protein G(o) subunit alpha (Homo sapiens), sequence (P09471 whole entry, looked up): as the sequence (P09471 whole entry, looked up) above
# Regulator of G-protein signaling 4 (Homo sapiens) + Guanine nucleotide-binding protein G(o) subunit alpha (Homo sapiens), sequence (P49798 whole entry, looked up): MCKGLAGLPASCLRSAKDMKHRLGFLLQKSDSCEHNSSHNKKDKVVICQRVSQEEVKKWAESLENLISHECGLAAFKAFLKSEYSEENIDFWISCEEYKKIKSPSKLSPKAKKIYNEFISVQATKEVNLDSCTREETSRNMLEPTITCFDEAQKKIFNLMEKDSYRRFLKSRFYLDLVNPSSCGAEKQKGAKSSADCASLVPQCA
# Guanine nucleotide-binding protein G(o) subunit alpha (Homo sapiens), sequence (P09471 whole entry, looked up): as the sequence (P09471 whole entry, looked up) above
# Regulator of G-protein signaling 16 (Homo sapiens) + Guanine nucleotide-binding protein G(o) subunit alpha (Homo sapiens), sequence (O15492 whole entry, looked up): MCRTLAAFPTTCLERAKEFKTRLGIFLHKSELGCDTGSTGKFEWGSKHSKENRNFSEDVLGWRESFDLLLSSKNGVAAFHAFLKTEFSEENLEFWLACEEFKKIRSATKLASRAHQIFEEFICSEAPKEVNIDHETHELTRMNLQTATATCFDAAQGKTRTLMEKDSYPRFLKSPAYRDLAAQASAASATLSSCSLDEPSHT
# Regulator of G-protein signaling 16 (Homo sapiens) + Guanine nucleotide-binding protein G(o) subunit alpha (Homo sapiens), sequence (P09471 whole entry, looked up): as the sequence (P09471 whole entry, looked up) above
# GTPase HRas (Homo sapiens), sequence (P01112 whole entry, looked up): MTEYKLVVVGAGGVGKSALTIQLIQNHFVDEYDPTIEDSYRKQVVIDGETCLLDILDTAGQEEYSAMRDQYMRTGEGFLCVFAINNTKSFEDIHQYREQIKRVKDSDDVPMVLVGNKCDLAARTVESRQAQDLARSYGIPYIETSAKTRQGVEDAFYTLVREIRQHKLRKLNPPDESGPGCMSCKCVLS
# Cell division control protein 42 homolog (Homo sapiens), sequence (P60953 whole entry, looked up): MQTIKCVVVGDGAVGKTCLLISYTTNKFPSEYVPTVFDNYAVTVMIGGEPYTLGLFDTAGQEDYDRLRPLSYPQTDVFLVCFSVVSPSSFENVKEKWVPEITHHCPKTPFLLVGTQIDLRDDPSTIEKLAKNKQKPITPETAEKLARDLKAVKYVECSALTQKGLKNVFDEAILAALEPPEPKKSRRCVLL
smiles,measurement,setting,value
CC(=O)Oc1ccc2c(c1)Oc1cc(OC(C)=O)ccc1C21OC(=O)c2ccccc21,"GTP binding signal, raw median fluorescence (lower = inhibition) (MCF (arbitrary fluorescence units))",[1],720
COc1ccc(-c2cc(=O)c3cc(OC)ccc3[nH]2)cc1,"GTP binding signal, raw median fluorescence (lower = inhibition) (MCF (arbitrary fluorescence units))",[1],229
CCn1cc(C(=O)OCC(=O)c2cc(C)n(-c3ccc(OC(F)F)cc3)c2C)c(=O)c2ccc(C)nc21,"GTP binding signal, raw median fluorescence (lower = inhibition) (MCF (arbitrary fluorescence units))",[1],148
COc1ccc(C2CC(c3ccccc3)=NN2c2ccc(S(N)(=O)=O)cc2)cc1 (stereo not given),"GTP binding, percent of control",[2],84.1%
same,outcome,[3],inactive
same,"GTP binding signal, raw median fluorescence (lower = inhibition) (MCF (arbitrary fluorescence units))",[1],260 and 239
same,outcome,[4],inactive
N#C/C(=C/c1ccc(N2CCCCC2)o1)C(=O)Nc1ccc2ccccc2c1,"GTP binding signal, raw median fluorescence (lower = inhibition) (MCF (arbitrary fluorescence units))",[1],469
O=C(O)c1ccccc1NCCc1ccc(Cl)cc1,"GTP binding, percent of control",[2],87%
same,outcome,[4],inactive
CC(=O)c1ccc(C#CC(=O)c2ccc([N+](=O)[O-])cc2)cc1,"GTP binding, percent of control",[2],204%
same,outcome,[3],inactive
same,"GTP binding signal, raw median fluorescence (lower = inhibition) (MCF (arbitrary fluorescence units))",[1],55.9
same,outcome,[4],inactive
O=C(C#Cc1ccc(F)cc1)c1ccc([N+](=O)[O-])cc1,"fluorescence, percent of control (lower = inhibition)",[5],39.2%
same,"GTP binding, percent of control",[2],142%
same,outcome,[3],inactive
same,"GTP binding signal, raw median fluorescence (lower = inhibition) (MCF (arbitrary fluorescence units))",[1],48.4
same,outcome,[4],inactive
O=C(C#CC1CCCCC1)c1ccc([N+](=O)[O-])cc1,"fluorescence, percent of control (lower = inhibition)",[5],33%
same,"GTP binding, percent of control",[2],177%
same,outcome,[3],inactive
same,"GTP binding signal, raw median fluorescence (lower = inhibition) (MCF (arbitrary fluorescence units))",[1],45.6
same,outcome,[4],inactive
Cc1ccccc1N(CC(=O)N/N=C/c1ccccc1Cl)C(=O)c1ccccc1,"GTP binding signal, raw median fluorescence (lower = inhibition) (MCF (arbitrary fluorescence units))",[1],212
N#Cc1c(-c2ccccc2)nc(SCC(=O)Nc2ccccc2)[nH]c1=O,"GTP binding, percent of control",[2],47.2%
COc1cc(C(=O)Nc2cc(C(F)(F)F)ccc2N2CCOCC2)ccc1O,RGS16–Galpha-o binding response,[6],9.57%
same,RGS19–Galpha-o binding response,[7],135%
same,RGS4–Galpha-o binding response,[8],79.2% (active)
same,RGS7–Galpha-o binding response,[9],84.8%
same,RGS8–Galpha-o binding response,[10],70.4%
same,inhibition,[11],0.3% (inactive)
same,binding response (% of control),[12],104% (inactive)
same,response (percent of control binding),[13],102% (inactive)
same,response (% of control binding),[14],98.8% (inactive)
same,binding response (% of control),[15],97.9% (inactive)
same,response (percent of control binding),[16],86.5% (inactive)
CC(=O)c1ccc(NC(=S)NC(=O)CC(C)C)cc1,RGS16–Galpha-o binding response,[6],21.8%
same,RGS19–Galpha-o binding response,[7],162%
same,RGS4–Galpha-o binding response,[8],91.6% (active)
same,RGS7–Galpha-o binding response,[9],91.6%
same,RGS8–Galpha-o binding response,[10],81.4%
same,inhibition,[11],3.2% (inactive)
same,binding response (% of control),[12],99.1% (inactive)
same,response (percent of control binding),[13],86.2% (inactive)
same,response (% of control binding),[14],93.9% (inactive)
same,binding response (% of control),[15],93.6% (inactive)
same,response (percent of control binding),[16],87.5% (inactive)
C/C(=C/C(=O)N1CCN(C)CC1)C(=O)O,RGS16–Galpha-o binding response,[6],234%
same,RGS19–Galpha-o binding response,[7],-6.25%
same,RGS4–Galpha-o binding response,[8],109% (active)
same,RGS7–Galpha-o binding response,[9],105%
same,RGS8–Galpha-o binding response,[10],125%
same,inhibition,[11],0.5% (inactive)
same,binding response (% of control),[12],104% (inactive)
same,response (percent of control binding),[13],98.7% (inactive)
same,response (% of control binding),[14],105% (inactive)
same,binding response (% of control),[15],102% (inactive)
same,response (percent of control binding),[16],102% (inactive)
CCC(=O)Nc1c(S(=O)(=O)c2ccccc2)c2nc3ccccc3nc2n1Cc1ccccc1,RGS16–Galpha-o binding response,[6],13.9%
same,RGS19–Galpha-o binding response,[7],285%
same,RGS4–Galpha-o binding response,[8],89.8% (active)
same,RGS7–Galpha-o binding response,[9],87.2%
same,RGS8–Galpha-o binding response,[10],70.1%
same,inhibition,[11],-0.3% (inactive)
same,binding response (% of control),[12],103% (inactive)
same,response (percent of control binding),[13],99.2% (inactive)
same,response (% of control binding),[14],104% (inactive)
same,binding response (% of control),[15],103% (inactive)
same,response (percent of control binding),[16],101% (inactive)
O=[N+]([O-])C(=c1ccc2c(c1)N1C3=C(CCCC3)CC3CCCCC31N=2)[N+](=O)[O-] (stereo not given),RGS16–Galpha-o binding response,[6],20.9%
same,RGS19–Galpha-o binding response,[7],357%
same,RGS4–Galpha-o binding response,[8],80.6% (active)
same,RGS7–Galpha-o binding response,[9],-195%
same,RGS8–Galpha-o binding response,[10],43.8%
CCOc1cc(C(=O)N2CCc3cc(OC)c(OC)cc3C2)ccc1OC(F)F,RGS16–Galpha-o binding response,[6],124%
same,RGS19–Galpha-o binding response,[7],-289%
same,RGS4–Galpha-o binding response,[8],128% (active)
same,RGS7–Galpha-o binding response,[9],159%
same,RGS8–Galpha-o binding response,[10],105%

# Source: PubChem BioAssay
